Screening data as filed in PubChem.
Luc counter – counter-screen: inhibitors of Kinase-Glo firefly luciferase. Kinase-Glo luciferase, ATP luminescence, 8 min. Potency, µM (series often up to 38.3 µM), for the others: top-dose activity change, negative = inhibition, most hits filed as inhibitors. 200,000 tested, 0.28% active; further: on the % scale 0 is the no-effect control and ±100 the full control effect; nearly all actives have a fitted effect of over 60% in size
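Luminescence was the read-out, taken after 8-minute incubation at ambient temperature. Luciferase turned over luciferin with 10 uM ATP in imidazole pH 7.2 buffer containing KCl, MgCl2, Tween 20 and BSA.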
Rab9 prom act – Rab9 promoter activation. 320,000 tested, 2.8% active. Huh7 Rab9 promoter-luciferase reporter, luminescence, 24 h. Potency, µM (doses to about 9.22 µM), inactives show top-dose activation, negative = inhibition, usual class: activators; further: % of control where 0% means no effect; nearly all actives have a fitted effect of over 60% in size
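Huh7 reporter line, Rab9 promoter upstream of luciferase. Compound exposure 24 h at 37 °C in reduced-serum medium with 10% FBS. Read-out: luminescence.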
FLuc modulator – counter-screen for miR-21 project: firefly luciferase inhibitors or activators; P08659; purified FLuc, Km substrates, luminescence inhibition; Potency, µM (top dose mostly 57.5 µM), without a hit: at the top dose activity change, negative = inhibition, actives largely listed as inhibitors; 360,000 tested, 6.9% active; AID 588342;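 further: plate controls were vehicle for no effect and reference inhibitor for full effect; nearly all actives have a fitted effect of over 55% in size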
Target sequence (P08659 whole entry, looked up): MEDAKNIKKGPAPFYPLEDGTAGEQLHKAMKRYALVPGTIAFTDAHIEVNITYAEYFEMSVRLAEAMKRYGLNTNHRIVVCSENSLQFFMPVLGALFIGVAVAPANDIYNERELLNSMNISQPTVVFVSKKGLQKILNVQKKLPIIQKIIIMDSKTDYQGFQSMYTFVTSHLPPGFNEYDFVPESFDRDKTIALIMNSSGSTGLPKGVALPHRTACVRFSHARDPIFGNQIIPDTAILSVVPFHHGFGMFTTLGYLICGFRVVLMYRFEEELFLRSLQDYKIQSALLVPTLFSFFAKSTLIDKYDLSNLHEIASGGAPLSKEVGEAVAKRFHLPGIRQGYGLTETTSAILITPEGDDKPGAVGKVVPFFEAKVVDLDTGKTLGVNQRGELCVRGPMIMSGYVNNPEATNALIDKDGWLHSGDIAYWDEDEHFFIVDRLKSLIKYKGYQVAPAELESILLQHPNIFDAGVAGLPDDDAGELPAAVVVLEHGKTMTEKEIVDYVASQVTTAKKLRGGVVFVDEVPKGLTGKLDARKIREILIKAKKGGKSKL
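Purified P. pyralis luciferase, 10 nM final, with Km-level 10 uM D-luciferin and 10 uM ATP in 50 mM Tris acetate pH 7.5, 10 mM Mg acetate, 0.01% Tween-20, 0.05% BSA; 6-point qHTS titration about 60 µM downward; luminescence read.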
ELG1 genotoxic – induces genotoxicity in HEK293T cells with luciferase-tagged ELG1; HEK293T ELG1-luciferase reporter, luminescence, 16 h; Potency, µM (highest dose often 46 µM), for the others: top-dose activity change, positive = activation, most hits filed as activators; 330,000 tested, 1.3% active; AID 504466; further: % of control where 0% means no effect; nearly all actives have a fitted effect of over 60% in size
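Genotoxicity was scored as increased ELG1-luciferase reporter signal, measured by ONE-Glo luminescence (30 min, room temperature). Compound or vehicle exposure of the HEK293T reporter cells lasted 16 hr at 37°C.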
NPC1 prom act – activators of NPC1 promoter | 320,000 tested, 2.4% active | Huh7 NPC1 promoter luciferase reporter, 24 h | Potency, µM (doses to about 9.22 µM), inactives show top-dose activation, hits mostly activators | AID 485313; further: % of control where 0% means no effect; nearly all actives have a fitted effect of over 60% in size
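Quantitative HTS used a cell-based reporter: Huh7 cells stably bearing the NPC1 promoter upstream of luciferase were treated with compounds for 24 h, and promoter activation was read as luminescence.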
SMN2 splice enh – enhancers of SMN2 splice variant expression | HEK293 SMN2-luciferase splicing reporter, luminescence, 30-36 h | Potency, µM (titrated, usually from 46.1 µM), inactives show at the top dose activity change, positive = activation, usual class: activators | 210,000 tested, 2.8% active | AID 1458; further: % of control where 0% means no effect; nearly all actives have a fitted effect of over 55% in size
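HEK293 cells carry an SMN2 […]–luciferase reporter in which exon 7 inclusion puts luciferase in frame. Cells were plated 10-12 h before compound addition, then incubated 30-36 h at 37C. ONE-Glo luminescence was read; sodium butyrate at 4.5 mM final served as control.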
An asterisk follows results filed as active; ? = inconclusive; · = no result given; [ ] = dose if it differs, or a comment. A selection: hits, their analogues and other compounds. The true share with any hit is near 7.5%. The call rests on the fitted dose curve; in most records, active means well fitted curve in the direction sought with a large enough effect; inconclusive means small, poorly fitted or top-dose-only effect, or another doubt; inactive means no such curve, though single readings can be large; an effect the other way counts as inactive or inconclusive. Potency means the concentration at half of the fitted maximal effect.

SMILES	Luc counter	Rab9 prom act	FLuc modulator	ELG1 genotoxic	NPC1 prom act	SMN2 splice enh
O=c1c2sccc2nc(SCc2cc(=O)n3cc(Cl)ccc3n2)n1Cc1ccccn1	1.5%	3.55µM*	-3.2%	?	?	6.4%
CC(C)(C)c1ccc(NC(=O)c2c(F)cccc2Cl)cc1	·	?	16.9µM*	6.9%	12.1%	·
Cc1nn2c(=O)cc(COC(=O)c3ccc(NC(=O)COc4ccc(C)c(C)c4)cc3)nc2s1	·	·	0.0%	·	·	·
COCCn1c(C)cc(C2=NNC(=NC(C)(C)C)SC2)c1C	-1.1%	?	?	?	?	-26.9%
Cc1cccc(Cn2c(=O)n(CCC(=O)NCc3ccc4c(c3)OCO4)c(=O)c3sccc32)c1	·	·	0.4%	·	·	-12.7%
CCCn1nc2cc(C(=O)NCc3ccc(C)cc3)ccc2c1OCC	1.5%	-5.6%	-11.3%	-0.2%	-3.5%	-0.1%
CSc1nsc2nc(=O)c(/C=C3\C=Nc4ccccc43)c(N)n12	-2.1%	28.4%	16.9µM*	?	14.0%	2.9%
O=C(CCC(=O)Nc1ccccc1)N/N=C/c1ccncc1	0.0%	7.7%	12µM*	-2.4%	7.6%	-10.9%
Cc1cccc(OCCN2C(=O)C(=O)c3cccc(C)c32)c1	-2.6%	-1.7%	-0.3%	0.0%	-4.2%	-6.6%
O=C(N/N=C/c1ccc2c(c1)OCO2)c1cccnc1	·	12.6%	26.9µM*	23.7%	28.2%	·
Cc1ccc(-c2cc(C(=O)Nc3cccc(S(=O)(=O)N(C)C)c3)c3ccccc3n2)o1	·	15.8%	9.53µM*	-9.1%	-6.2%	·
Cc1occc1C(=O)Nc1sc2c(c1C(N)=O)CCC(C(C)(C)C)C2 (stereo not drawn)	15.4%	17.2%	?	14.1%	4.0%	-9.3%
O=C(Nc1ccc(-c2nnn(CC(=O)N3CCN(C(=O)c4ccco4)CC3)n2)cc1)c1ccccc1F	0.9%	23.6%	10.7µM*	-5.7%	15.7%	-5.0%
Cc1ccc(CNc2nc3ccccc3c3nc(-c4cccc(C)c4)nn23)cc1	·	·	?	·	·	24.7%
O=C(O)c1ccc(-n2cccc2/C=N\NC(=O)c2cc3cc(Br)ccc3o2)cc1	·	-1.9%	15.1µM*	-1.9%	-4.2%	·
CCN(CC)C(=O)N1c2ccccc2C=Cc2ccccc21	0.2%	5.4%	1.0%	-10.3%	-3.9%	3.98µM*
C=CCc1c(C)nc(-c2ccccc2)nc1Nc1ccccc1O	4.7%	-0.6%	-18.3%	-2.8%	1.8%	-2.9%
CCOc1ccc(C(=O)Nc2onc3c2CCCC3)cc1	·	·	0.301µM*	·	·	2.82µM*
Nc1c(C(=O)Nc2ccccc2F)sc2nc3c(cc12)CCCCCC3	·	·	-5.2%	·	·	7.6%
CCc1ccc(OCc2ccc(C(=O)O)o2)cc1	·	?	2.13µM*	?	?	·
Cc1ccc(NC(=O)COc2ccccc2C=O)cc1Cl	1.2%	2.51µM*	0.849µM*	?	2µM*	·
CCOc1ccccc1N(C)C(=O)c1cc(S(=O)(=O)NCCc2ccc(Cl)cc2)ccc1F	·	·	-6.8%	·	·	·
O=C(CSc1nnc(-c2ccco2)o1)c1ccc[nH]1	-4.0%	2.24µM*	?	?	?	17.8µM*
COC(=O)c1ccc(NC(c2ccc(Cl)cc2)P(=O)(OC)OC)cc1 (stereo not drawn)	1.4%	-1.4%	26.9µM*	3.7%	-2.0%	-4.7%
CN(C)C(=O)c1cc(C(=O)c2ccc(Cl)cc2Cl)c[nH]1	·	?	15.1µM*	15.4%	?	·
SMILES	Luc counter	Rab9 prom act	FLuc modulator	ELG1 genotoxic	NPC1 prom act	SMN2 splice enh
CCOC(=O)CNc1ccc(C(=O)OCC)cc1[N+](=O)[O-]	-0.1%	1.5%	-12.8%	4.0%	-1.7%	8.0%
C=CCn1c(C)cc(C(=O)COC(=O)c2cncc(Br)c2)c1C	·	?	1.9µM*	14.3%	24.1%	·
Cc1ccc(C(=O)/C=C/Nc2ccccc2C(N)=O)cc1	11.2µM*	0.316µM*	0.135µM*	6.51µM*	0.631µM*	0.708µM*
O=C(Nc1ccc2[nH]c(=O)c(=O)[nH]c2c1)c1cccc(F)c1	·	·	1.3%	·	·	?
CCOc1ccc(C(=O)O/N=C(\N)c2ccccn2)cc1	·	0.501µM*	0.0849µM*	?	0.1µM*	·
COc1ccc(OCC(=O)Nc2cccc(OC)c2)cc1	-12.7%	-3.6%	-15.2%[2.3 µM]	?	1.9%	·
S=C(NCC1CCCCC1)Nc1ccc(Oc2ccccc2)cc1	2.1%	-4.8%	1.1%	-1.9%	-0.2%	-42.2%
CCOC(=O)c1c(C)n(OCc2ccccc2)c2ccc3c(no[n+]3[O-])c12	-0.9%	-4.6%	1.0%	3.7%	-1.7%	-0.1%
Cc1ccc(CN2CCC(CNc3ncnc4onc(-c5ccc(F)cc5)c34)CC2)cc1	·	·	-0.4%	·	·	·
N/C(Cc1ccc(Cl)cc1Cl)=N\OC(=O)Cc1ccccc1	4.5%	-3.2%	15.1µM*	0.4%	-0.9%	8.1%
O=C(NCc1ccco1)c1sc2cc(F)ccc2c1Cl	0.5%	28.5%	15.1µM*	11.5%	19.8%	12.6µM*
CCN(CC)CCCNC(=O)C(C)n1nc(C)n2c(cc3occc32)c1=O (stereo not drawn)	·	·	2.4%	·	·	-7.8%
O=C1C2C3C=CC(C3)C2C(=O)N1c1ccncc1 (stereo not drawn)	-2.9%	-2.4%	2.5%	0.3%	2.8%	-6.9%
CCn1c(SCC(=O)Nc2ccc(N3CCOCC3)cc2)nnc1-c1ccc(OC)cc1	-2.7%	-2.7%	15.1µM*	-5.7%	-2.4%	-12.3%
COc1ccc(C2(c3ccc(OC)cc3)NC(=O)N(CC(=O)N3CCOCC3)C2=O)cc1	·	-3.0%	0.9%	1.8%	-1.4%	·
COc1ccccc1-n1c(SCc2cc(=O)oc3cc(O)ccc23)nc2ccccc2c1=O	-0.3%	-2.7%	?	0.3%	2.4%	22.9%
NNC(=O)c1cccc(COc2ccccc2Br)c1	-3.6%	0.891µM*	7.57µM*	?	0.355µM*	12.6µM*
Nc1nnc(SCc2ccc([N+](=O)[O-])cc2)s1	5.1%	-1.9%	-2.2%	-3.9%	0.6%	-23.9%
Cc1sc(NC(=O)CCCC(=O)O)c(C(N)=O)c1-c1ccccc1	2.9%	3.8%	0.757µM*	?	16.0%	-0.9%
COc1ccccc1CNC(=O)c1cc2c(=O)n(Cc3cccs3)ccc2nc1C	·	·	-3.8%	·	·	·
CCn1c2c(c(=O)n3ncc(C(=O)N4CCN(c5ccc(Cl)cc5)CC4)c13)CN(Cc1ccc(OC)cc1)CC2	·	·	-13.7%	·	·	·
O=C(/C=C/c1ccc(Cl)cc1)NCc1cccs1	-1.3%	12.4%	15.1µM*	15.6%	7.9%	3.5%
Cc1ccc2c(Cl)c(C(=O)NCCc3ccccc3)sc2c1	-0.9%	2.51µM*	6.01µM*	?	3.55µM*	15.8µM*
CCCN1CCN(CCNC(=O)Nc2cc(C)ccc2OC)CC1	·	·	6.4%	·	·	8.9%
